Shown are actives, neighbours in structure and some others; about 4.2% of the full set was active somewhere.
NALP1 yeast inh: blocks the NALP1 inflammasome reconstituted in yeast. inhibition, % at 10 µM. S. cerevisiae NALP1/ASC/caspase-1 growth, X-gal OD620, 72 h. AID 2071. 280,000 tested, 0.61% active; in the data active = inhibition mostly above about 24%, no sharp cut-off; inactive = mostly below about 32%
tim10-1 inh: growth inhibitors of tim10-1 mutant yeast; S. cerevisiae tim10-1 ts strain growth, BacTiter-Glo, 24 h; AID 463190; inhibition, % at 20 µM; 330,000 tested, 2.2% active;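 active = inhibition of at least 40%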;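 also: mutant grown at 25 °C; 0% = DMSO wells with yeast and 100% = wells holding no yeast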
tim23-1 inh: tim23-1 yeast growth inhibition. AID 463212. S. cerevisiae tim23-1 growth, BacTiter-Glo luminescence, 24 h. 330,000 tested, 1.3% active. inhibition, % at 20 µM;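 active = growth inhibition of the mutant yeast at or above 50%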;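 also: temperature-sensitive mutant grown at 25 °C; plate controls were DMSO-treated mutant yeast for no effect and medium wells lacking yeast for full effect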
NLRP3 yeast inh: blocks the NALP3 inflammasome reconstituted in yeast; 330,000 tested, 0.39% active; inhibition, % at 10 µM; Yeast reconstituted NLRP3/ASC/caspase-1, beta-gal luminescence, 24 h;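 active = inhibition of 50% or more; inactive = inhibition below 50%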;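 also: plate controls were induced DMSO wells for no effect and uninduced yeast grown without galactose for full effect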
PfHsp90 yeast 2: inhibits growth of yeast expressing Plasmodium falciparum Hsp90; S. cerevisiae expressing PfHsp90, BacTiter-Glo ATP, 48 h; yeast lacking PDR1 and PDR3 efflux regulators; inhibition, % at 9.4 µM; 310,000 tested, 0.32% active; AID 504621;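 active = every replicate shows inhibition above about 80%, whatever the replicate mean, limit read from the data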;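 also: 0% = DMSO neutral controls and 100% = 20 µM radicicol positive controls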
TIM10 inh: TIM10 yeast growth inhibition | S. cerevisiae TIM10 strain growth, BacTiter-Glo luminescence, 24 h | inhibition, % at 10 µM | 330,000 tested, 1.4% active;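 active = inhibition of 40% or more at the single tested concentration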;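 also: wild-type TIM10 isogenic control strain grown at permissive 25 °C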
tim10 confirm: confirmation of TIM10 yeast growth inhibitors. 4,600 tested, 63% active. shares compounds with TIM10 inh. inhibition, % at 10 µM. S. cerevisiae tim10 strain growth, BacTiter-Glo luminescence, 24 h;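 active = inhibition of yeast growth at or above a set limit in either of two replicates at 10 µM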;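 also: this counterscreen used the strain with wild-type TIM10; 0% = yeast with DMSO and 100% = medium wells lacking yeast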
tim23-1 confirm: confirmation of tim23-1 mutant yeast growth inhibitors. AID 463218. shares compounds with tim23-1 inh. 4,400 tested, 83% active. S. cerevisiae tim23-1 growth, BacTiter-Glo luminescence, 24 h. inhibition, % at 20 µM;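 active = inhibition above about 39% in either of two replicate wells at 20 µM, limit read from the data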;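 also: temperature-sensitive tim23-1 mutant grown at 25 °C; 0% = DMSO wells with yeast and 100% = medium wells without yeast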
Starred values were filed as active, the others as inactive; . = not tested or not shown.

SMILES	NALP1 yeast inh	tim10-1 inh	tim23-1 inh	NLRP3 yeast inh	PfHsp90 yeast 2	TIM10 inh	tim10 confirm	others
COc1ccccc1N1CC(C)(C)C(=O)N(C(=O)c2ccc(Cl)cc2)C1=S	11.4	23.7	51.5*	20.5	-19.4	45.2*	54.2*	tim23-1 confirm=52.1*
CCCNC(=O)CN1CCN(S(=O)(=O)c2ccc(Br)s2)CC1	.	4.6	28.0	9.0	-16.1	1.4	.
O=C(Cn1nc(-c2ccccc2)oc1=O)OCC(=O)c1ccc(F)c(F)c1	.	1.2	10.0	18.3	-9.0	1.2	.
COc1cc(/C=C(\C#N)C(=O)NC2CCCCC2C)ccc1OS(=O)(=O)c1ccc(C)cc1 (stereo not given)	33.1	35.7	36.5	18.9	-19.7	33.8	.
O=C(N/N=C/c1cc(Br)cc(Br)c1O)c1ccncc1	-3.9	28.1	64.7*	25.7	.	45.4*	51.2*	tim23-1 confirm=65.2*
CCN(CC(=O)NCc1ccc(F)cc1)C(=O)Cc1ccc(OC)cc1	17.9	11.2	9.9	2.4	-11.1	-4.6	.
CCOC(=O)C1(Cc2ccc(Cl)cc2)CCN(C(=O)c2cnc(C)cn2)CC1	.	10.6	31.4	3.6	-22.5	14.7	.
COC(=O)c1cn(C(=O)c2ccc(C)cc2)c2ccccc12	19.4	24.0	17.3	-6.1	-9.3	31.4	.
O=C(N/N=C/c1ccccc1O)c1ccc2c(c1)OCO2	0.4	30.8	66.8*	14.7	3.7	50.5*	43.1*	tim23-1 confirm=74.2*
CCCCC(=O)Nc1cccc2c1C(=O)N(c1ccccc1)C2=O	11.5	32.0	50.2*	3.1	-9.6	43.3*	39.8*	tim23-1 confirm=51.7*
O=C(CC1C[C@H](C(=O)N2CCCCC2)[C@@]2(CCc3ccccc3)c3[nH]c4ccccc4c3CCN2C1=O)NCCc1ccccn1 (stereo not given in full)	.	.	.	.	-9.7	.	.
CCOc1cc(Br)c(Br)c(C=Nc2ccc(NC(C)=O)cc2)c1O	10.8	-6.2	75.9*	10.4	-21.7	70.7*	89.7*	tim23-1 confirm=-60.9
O=C(c1nc2ccccc2s1)N1CCSCC1	-1.0	6.5	12.0	-9.3	-17.9	-2.8	.
CCn1c(=O)c(C(=O)NCc2cccnc2)c(O)c2ccccc21	22.3	32.0	42.2	6.2	.	44.3*	33.1*
O=C(NCC1CCN(Cc2ccc(F)cc2)CC1)Nc1cc(F)ccc1F	-4.9	2.3	5.2	21.4	-17.4	-24.6	.
O=C1/C(=C/c2ccncc2)SC(=S)N1C1CCCCC1	25.4	35.8	50.8*	23.6	-26.9	50.1*	-7.8	tim23-1 confirm=38.6*
CCC(C)c1ccccc1NC(=S)NC(=O)c1ccco1 (stereo not given)	2.5	34.7	53.8*	-10.1	43.0	40.9*	24.9	tim23-1 confirm=36.5
C=C1SC(Nc2c(C)cc(C)cc2C)=NC12CCCCC2	2.9	33.5	64.6*	27.3	6.6	44.7*	39.1*	tim23-1 confirm=62.9*
COc1cccc(CNC(=O)Cc2ccc(OC)c(S(=O)(=O)N3CCOCC3)c2)c1	.	2.4	-3.9	1.4	-7.6	-1.8	.
CC(C)(C)c1nn(-c2ccccc2)c2nc(Cl)c(C=O)cc12	1.5	12.7	27.2	3.4	36.9	10.2	.
COC(=O)c1ccc(CNC(=O)Cn2cnc(C(=O)Nc3ccc(C)c(C)c3)n2)cc1	.	12.8	27.1	.	-3.8	-11.2	.
S=c1[nH]nc(COc2ccccc2)n1/N=C/c1ccccc1Cl	-14.6	35.4	24.1	14.5	-15.9	28.9	.
Cc1ccc(S(=O)(=O)N(Cc2ccccc2)c2ccccc2C(=O)Nc2ccccc2C(=O)NCc2ccco2)cc1	21.3	26.0	32.5	0.4	-6.8	10.6	.
CCN1C(=O)/C(=C2\SC(N3CCOCC3)=NC2=O)c2ccccc21	-3.3	9.5	-13.0	2.7	25.0	-8.1	.
Cc1ccc(-c2cc(-c3n[nH]c(=S)n3C)c3ccccc3n2)cc1	-6.4	36.0	51.8*	34.7	-23.5	50.4*	48.1*	tim23-1 confirm=58.8*
SMILES	NALP1 yeast inh	tim10-1 inh	tim23-1 inh	NLRP3 yeast inh	PfHsp90 yeast 2	TIM10 inh	tim10 confirm	others
CCC(C)[C@@H](N)C(=O)N/N=C/c1cccc2nccnc12 (stereo not given in full)	18.8	8.7	2.9	11.2	.	8.6	.
O=C(NNC(=O)C1CC(c2cccs2)=NO1)Nc1ccc(Cl)cc1 (stereo not given)	1.8	11.8	5.3	-0.4	12.4	4.8	.
CCS(=O)(=O)c1nc(S(=O)(=O)c2ccc(C)cc2)c(NCCCN(C)C)s1	15.4	-7.2	-5.4	13.7	-12.0	-4.6	.
COCCOC(=O)C(C#N)c1nc2ccccc2nc1N1CCCC1 (stereo not given)	4.8	30.3	38.2	19.5	-8.2	24.0	.
O=[N+]([O-])c1cccc(S(=O)(=O)Nc2ccc(-c3ccc(N4CCOCC4)nn3)cc2)c1	.	14.7	10.1	12.5	.	2.0	.
N#C/C(=C/c1cccc([N+](=O)[O-])c1)C(=O)Nc1ccccc1O	.	32.1	73.1*	17.4	10.6	41.8*	40.0*	tim23-1 confirm=57.0*
O=C(c1ccncc1)c1ccc(NC(=O)c2cccs2)cc1	12.6	-21.2	-5.9	-9.7	-10.7	24.1	.
COCc1cc(=O)[nH]c(SCCS(=O)(=O)c2ccc(Cl)cc2Cl)n1	-10.4	31.0	57.7*	-11.4	-17.0	43.8*	35.1*	tim23-1 confirm=28.2
C=CCN1C=C/C(=C\C=C(C#N)C#N)c2ccccc21	15.1	37.0	26.2	13.0	2.3	39.2	.
O/C(=C\c1nc2ccccc2nc1/C=C(\O)c1ccccc1)c1ccccc1	-1.9	37.3	63.5*	16.0	-8.3	44.6*	53.5*	tim23-1 confirm=67.5*
O=C(/C=C/c1ccccc1)c1ccc(NC2=NCCCS2)cc1	33.0	.	.	.	11.6	.	.
COc1ccc(C(C(=O)NC2CCCC2)N(CC2CCCO2)C(=O)Cc2cccs2)cc1OC (stereo not given)	-11.2	16.1	4.3	7.5	-2.2	18.8	.
O=c1[nH]cnc2ncc(-c3ccc(O)cc3)nc12	.	4.2	16.0	14.1	-6.8	40.7*	-10.2
CC(C)CNC(=S)NC(=O)c1ccc(Cl)cc1Cl	10.0	39.0	17.6	-65.9	-20.6	54.6*	52.1*
COc1cccc(CN(C)C(=S)Nc2ccc(C)c(C)c2)c1	-16.3	30.4	8.8	9.1	.	46.3*	3.4
N/C(=N/OC(=O)c1cccc([N+](=O)[O-])c1)c1cccc([N+](=O)[O-])c1	3.6	19.8	-13.7	0.4	1.1	-26.2	.
Cc1cccc(NNC(N)=S)c1	-3.8	14.9	17.0	3.0	.	14.3	.
CC(C)(C)c1nn(-c2ccccc2)c2[nH]c(=O)c(C=O)cc12	-3.9	-23.5	79.9*	25.1	120.3*	72.2*	91.3*	tim23-1 confirm=-43.8
Cn1c(SCC(=O)Nc2cc(C(C)(C)C)nn2-c2ccccc2)nc2ccccc21	20.6	29.2	40.2	9.0	-15.9	43.4*	-20.2
N/C(=N\OC(=O)Cc1ccccc1[N+](=O)[O-])c1cccc(Br)c1	9.3	37.8	58.5*	7.5	5.2	50.7*	59.0*	tim23-1 confirm=67.1*
